For 29 compounds, inhibition results are on record in PubChem BioAssay AID504329 (Southern Research Specialized Biocontainment Screening …, 2011).

In all, about 340,000 compounds went through this assay and about 1,000 (0.29%) were called active. Only a sample is shown. Entries with a potency or affinity are not part of this list. Values without a mark were called inactive. Cut-off read from the data, not from the text of the source: inconclusive = inhibition above about 27% without an active follow-up result; inactive = below that.

As usually defined, the inhibition is the change of the read-out against control, counted positive when it falls.

The test can be described thus: NS1A inhibition, H1N1 influenza, cell based functional assay (AID 504329). The settings on record: percent inhibition, at 12.5 µM, stronger effect = higher value.
Consider `S=C(NCc1ccccc1)N1CCN(C2CCCCC2)CC1`, for which the inhibition is -12%.

With `S=C(Nc1ccccc1)N1CCN(C2CCCCC2)CC1`, the inhibition is 11.4%. Next, `C/C(=N\NC(=O)C1CCCN(S(=O)(=O)c2ccccc2)C1)c1ccncc1` (centres undefined): -23.8%; `C/C(=N\NC(=O)C1CCCN(S(=O)(=O)c2ccccc2)C1)c1cccnc1` (centres undefined): -20.5%; `CC(=O)C1=C(O)C(=O)N(CCC(=O)O)C1c1ccccc1[N+](=O)[O-]` (centres undefined): -13.3%. Next, `Cc1ccccc1Nc1ccc(S(=O)(=O)N2CCOCC2)cc1[N+](=O)[O-]`: 12.2%; `Cc1ccc(Nc2ccc(S(=O)(=O)N3CCOCC3)cc2[N+](=O)[O-])c(C)c1`: 11.1%; `COc1ccc(C(=O)NCCc2nnc3ccc(SCC(=O)Nc4ccccc4)nn23)cc1`: -20%. With `Cc1ccc(OCC(=O)N2CCC(N3CC(C)CC(C)C3)CC2)cc1` (centres undefined), the inhibition is 17%. Next, `O=C(O)COc1ccc(S(=O)(=O)NCCc2ccccc2)cc1`: -12%; `Oc1ccccc1Nc1ccccn1`: -5.39%. Next, `c1ccc(Nc2ccccn2)nc1`: -3.53%. Next, `O=C(O)c1ccccc1C(=O)c1ccc(F)c(F)c1`: 3.3%. As for `O=C(NCCCNC(=O)c1cccnc1)c1ccc(Cl)cc1`, the inhibition was -0.27%. With `Cc1cccc(C)c1NC(=O)C(NC(=O)CN1C(=O)c2ccccc2C1=O)c1ccccc1` (centres undefined), the inhibition is -3.98%. The same measure for `Cc1cc(Cl)ccc1OCC(=O)O`: -1.09%; for `C=C(CC)C(=O)c1ccc(OCC(=O)O)c(Cl)c1Cl`: 0.79%; for `O=C(COC(=O)COc1ccc(Cl)cc1Cl)NC1CC1`: 0.21%.

For the compound `CN(CC(=O)Nc1ccccc1C(=O)NC1CC1)Cc1ccc(N(C)C)cc1`, the inhibition was 0.15%. Next, `O=C(Nc1ccc2c(c1)C(=O)c1ccccc1-2)c1ccccc1`: -5.09%. For the compound `Nc1c(Br)cc(Br)c2c1C(=O)c1c(cccc1S(=O)(=O)O)C2=O`, the inhibition is 5.84%. In the case of `Cc1cc(C)c(NC(=O)COC(=O)c2cccc3c2C(=O)c2ccccc2C3=O)c(C)c1`, the inhibition was 3.94%. On to `Nc1ccc(NC(=O)c2ccccc2)c2c1C(=O)c1ccccc1C2=O`, for which the inhibition was 24.3%. Take `CSc1cccc(NC(=O)CN(C)S(=O)(=O)c2ccc(C)cc2)c1`: the inhibition is -2.41%. `CCOc1ccc(NS(=O)(=O)c2ccc(C(=O)NCC(C)(C)N3CCOCC3)cc2)cc1`: the inhibition is -14.4%.

Take `S=C(NCc1ccccc1)NCc1ccccn1`: the inhibition was 1.05%. Next, `Cc1ccc(NC(=S)NCc2ccccn2)cc1`: -14.7%; `O=C(CCCC(=O)N/N=C\c1ccccn1)N/N=C\c1ccccn1`: -2.81%. Consider `O=C(Cc1ccccc1)N/N=C/c1ccccn1`, for which the inhibition is -2.81%.
